Measured values taken from PubChem BioAssay (NCATS).
Inconclusive results are not listed. The source made the active and inactive calls. Unless noted, the call rests on the fitted dose curve.

Assays:
[1] = molecular target: Bile acid receptor (Homo sapiens) (UniProt Q96RI1); assay: qHTS assay for small molecule agonists of farnesoid X receptor signaling (AID 588527); conditions: HEK293T FXR-UAS-bla, beta-lactamase ratio, 16 h; activation: stronger effect = higher value;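 further: series mostly up to about 77 µM; 0% = vehicle basal and 100% = reference agonist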
Chain of Bile acid receptor (Homo sapiens) (Q96RI1 whole entry, looked up): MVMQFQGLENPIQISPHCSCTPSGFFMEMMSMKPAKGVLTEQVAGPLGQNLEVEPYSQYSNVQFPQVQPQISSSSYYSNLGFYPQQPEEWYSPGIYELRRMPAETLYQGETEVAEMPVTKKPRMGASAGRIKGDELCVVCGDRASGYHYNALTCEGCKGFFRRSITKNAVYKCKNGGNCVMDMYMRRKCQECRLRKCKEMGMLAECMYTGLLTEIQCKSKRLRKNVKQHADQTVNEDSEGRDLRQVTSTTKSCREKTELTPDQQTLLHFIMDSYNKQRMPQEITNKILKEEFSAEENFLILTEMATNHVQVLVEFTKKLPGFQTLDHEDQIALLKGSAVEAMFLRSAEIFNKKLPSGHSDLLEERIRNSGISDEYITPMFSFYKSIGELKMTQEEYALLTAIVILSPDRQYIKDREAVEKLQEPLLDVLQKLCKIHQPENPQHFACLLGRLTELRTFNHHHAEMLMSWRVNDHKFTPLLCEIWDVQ
Summary of the method: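 Read-out: beta-lactamase reporter fluorescence with CCF4 substrate in GeneBLAzer FXR-UAS-bla HEK293T cells, after 16 h compound exposure at 37 C. Response scaled between DMSO basal (0%) and chenodeoxycholic acid at 100 uM (100%).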

[2] = molecular target: Bile acid receptor (Homo sapiens) (UniProt Q96RI1); assay: qHTS assay for small molecule antagonists of farnesoid X receptor signaling (AID 588526); further: on the % scale 0 is the no-effect control and ±100 the full control effect
Summary of the method: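 Antagonist mode: titrated compounds tested against chenodeoxycholic acid stimulation (normalized to 50 uM CDCA and DMSO) in GeneBLAzer HEK293T cells for 16 h. Beta-lactamase read by CCF4 fluorescence; IC50 from Hill fits.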

[3] = molecular target: Peroxisome proliferator-activated receptor gamma (Homo sapiens) (UniProt P37231); assay: qHTS assay for small molecule agonists of peroxisome proliferator-activated receptor gamma signaling (AID 588536; active means well fitted curve in the direction sought with a large enough effect in the signal ratio, with a control signal flat, not every such curve was filed as active; the % refers to the signal ratio;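 further: 0% = DMSO basal wells and 100% = rosiglitazone at 2 µM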)
Chain of Peroxisome proliferator-activated receptor gamma (Homo sapiens) (P37231 whole entry, looked up): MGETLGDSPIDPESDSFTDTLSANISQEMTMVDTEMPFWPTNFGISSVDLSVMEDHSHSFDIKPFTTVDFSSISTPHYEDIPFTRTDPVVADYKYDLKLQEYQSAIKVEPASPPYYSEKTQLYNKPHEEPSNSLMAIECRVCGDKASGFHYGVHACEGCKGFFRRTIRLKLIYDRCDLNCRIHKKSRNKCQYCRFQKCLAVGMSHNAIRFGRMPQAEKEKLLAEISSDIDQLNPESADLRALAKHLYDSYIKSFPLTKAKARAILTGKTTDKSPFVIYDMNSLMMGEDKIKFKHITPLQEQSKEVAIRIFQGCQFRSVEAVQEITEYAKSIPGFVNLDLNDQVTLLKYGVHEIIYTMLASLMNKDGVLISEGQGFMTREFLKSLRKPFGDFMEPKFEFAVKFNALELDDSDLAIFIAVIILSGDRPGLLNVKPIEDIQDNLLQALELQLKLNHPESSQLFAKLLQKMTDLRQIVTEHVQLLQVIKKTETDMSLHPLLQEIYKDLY
Summary of the method: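 Beta-lactamase reporter read-out: CCF4 fluorescence (ex 405, em 460/530 nm) after 2 h at RT. HEK293 GeneBLAzer cells were treated for 16 h at 37 C. Hill fits gave EC50 and efficacy versus 2 uM rosiglitazone (100%) and DMSO (0%).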

[4] = molecular target: Vitamin D3 receptor (Homo sapiens) (UniProt P11473); assay: qHTS assay for small molecule antagonists of vitamin D receptor signaling (AID 588541);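 further: receptor activated by calcitriol during compound treatment; series mostly up to about 77 µM; on the % scale 0 is the no-effect control and ±100 the full control effect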
Chain of Vitamin D3 receptor (Homo sapiens) (P11473 whole entry, looked up): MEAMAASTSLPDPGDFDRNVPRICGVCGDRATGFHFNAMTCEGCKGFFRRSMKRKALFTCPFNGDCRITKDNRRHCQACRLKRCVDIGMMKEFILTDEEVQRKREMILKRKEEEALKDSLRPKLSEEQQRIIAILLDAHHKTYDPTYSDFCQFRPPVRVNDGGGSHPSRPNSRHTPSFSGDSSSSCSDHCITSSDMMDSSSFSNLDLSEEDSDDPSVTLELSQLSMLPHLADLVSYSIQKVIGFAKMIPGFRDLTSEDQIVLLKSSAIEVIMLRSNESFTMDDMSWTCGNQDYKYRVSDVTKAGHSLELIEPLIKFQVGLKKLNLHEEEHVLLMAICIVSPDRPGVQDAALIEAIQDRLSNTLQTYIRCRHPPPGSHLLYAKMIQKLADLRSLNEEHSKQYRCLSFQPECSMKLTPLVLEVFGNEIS
Summary of the method: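 VDR-UAS-bla HEK293T cells in 2% charcoal-stripped FBS were stimulated with 1-alpha,25-dihydroxyvitamin D3 (3 nM final) plus compound for 16 h at 37 C. The beta-lactamase CCF4 readout was normalized to 50 nM agonist and DMSO, and Hill fits gave IC50.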

[5] = qHTS assay for small molecule agonists of retinoid X receptor alpha signaling (AID 588544); conditions: HEK293T RXRa-UAS-bla, beta-lactamase reporter, 18 h; 530 nm emission;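 on activation: 0% = DMSO basal wells and 100% = reference agonist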
[6] = molecular target: Retinoic acid receptor RXR-alpha (Homo sapiens) (UniProt P19793); assay: as above
Chain of Retinoic acid receptor RXR-alpha (Homo sapiens) (P19793 whole entry, looked up): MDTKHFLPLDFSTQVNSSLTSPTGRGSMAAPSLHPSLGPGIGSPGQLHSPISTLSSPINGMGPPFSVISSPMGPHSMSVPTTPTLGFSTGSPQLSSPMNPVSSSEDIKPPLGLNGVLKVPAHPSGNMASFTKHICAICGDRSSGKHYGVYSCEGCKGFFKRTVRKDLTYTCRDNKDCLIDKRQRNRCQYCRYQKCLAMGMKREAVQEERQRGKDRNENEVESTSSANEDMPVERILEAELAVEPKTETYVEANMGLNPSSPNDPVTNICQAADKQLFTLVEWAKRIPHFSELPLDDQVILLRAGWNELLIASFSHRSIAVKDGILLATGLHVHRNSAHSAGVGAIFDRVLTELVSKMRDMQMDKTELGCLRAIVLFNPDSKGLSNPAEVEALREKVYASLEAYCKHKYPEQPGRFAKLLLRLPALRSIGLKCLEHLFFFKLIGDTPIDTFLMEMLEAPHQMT

[7] = molecular target: Thyroid hormone receptor beta (Homo sapiens) (UniProt P10828); assay: qHTS assay for small molecule agonists of thyroid hormone receptor beta signaling (AID 588545)
Chain of Thyroid hormone receptor beta (Homo sapiens) (P10828 whole entry, looked up): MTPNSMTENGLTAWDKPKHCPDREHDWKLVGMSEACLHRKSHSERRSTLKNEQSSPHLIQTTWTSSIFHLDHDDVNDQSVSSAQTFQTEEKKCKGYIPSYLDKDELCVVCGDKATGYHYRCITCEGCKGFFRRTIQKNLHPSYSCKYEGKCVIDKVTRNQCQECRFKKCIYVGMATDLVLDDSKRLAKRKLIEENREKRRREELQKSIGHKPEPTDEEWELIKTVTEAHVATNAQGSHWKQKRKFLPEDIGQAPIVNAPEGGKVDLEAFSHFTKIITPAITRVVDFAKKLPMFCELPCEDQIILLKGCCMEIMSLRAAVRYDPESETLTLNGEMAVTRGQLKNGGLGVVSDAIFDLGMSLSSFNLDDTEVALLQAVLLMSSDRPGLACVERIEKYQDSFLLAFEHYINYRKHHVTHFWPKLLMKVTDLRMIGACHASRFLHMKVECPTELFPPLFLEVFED
Summary of the method: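 Cells (2500/well) were seeded, incubated 4 hrs at 37 C, dosed with a compound series, incubated 18 hrs, loaded with CCF4 dye for 2 hrs at RT, then read for fluorescence. Data were scaled between DMSO (0%) and 10 nM T3 (100%).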

[8] = qHTS assay for small molecule antagonists of retinoid X receptor alpha signaling (AID 588546; active means well fitted inhibition curve with a large enough effect in the signal ratio, with a control signal flat, not every such curve was filed as active; the % refers to the signal ratio; further: potency means the concentration at half of the fitted maximal effect); conditions: HEK293T RXRa-UAS-bla, beta-lactamase ratio, antagonist mode; measured here: W530 green channel, cytotoxicity proxy
Summary of the method: (§1)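 Beta-lactamase reporter inhibition, read as CCF4 fluorescence ratio (ex 405, em 460/530 nm) after 2 h at RT. HEK293T UAS-bla cells, 2500/well, were stimulated with 9-cis-RA at 500 or 100 nM final alongside test compound for 18 h at 37 C.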

[9] = molecular target: Retinoic acid receptor RXR-alpha (Homo sapiens) (UniProt P19793); assay: as above; conditions: HEK293T RXRa-UAS-bla, beta-lactamase ratio, antagonist mode
Summary of the method: as §1

[10] = molecular target: Thyroid hormone receptor beta (Homo sapiens) (UniProt P10828); assay: qHTS assay for small molecule antagonists of thyroid hormone receptor beta signaling (AID 588547; active means well fitted inhibition curve with a large enough effect in the signal ratio, with a control signal flat, not every such curve was filed as active; the % refers to the signal ratio;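 further: cells stimulated with 0.4 nM T3 agonist during compound exposure; series mostly up to about 77 µM; on the % scale 0 is the no-effect control and ±100 the full control effect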); conditions: TR-UAS-bla HEK293, beta-lactamase ratio, antagonist mode, 18 h
Summary of the method: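 TR-UAS-bla GripTite HEK293 cells in 2% charcoal/dextran FBS medium; compounds 0.59 nM to 92 uM with T3 at 0.4nM final, 18 h at 37 C. Beta-lactamase read by CCF4 fluorescence (460/530 nm); Hill fits gave IC50 and efficacy.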

[11] = qHTS assay for small molecule activators of the p53 signaling pathway (AID 651743; active means well fitted activation curve with a large enough effect in the signal ratio, not every such curve was filed as active; the % refers to the signal ratio; further: potency means the concentration at half of the fitted maximal effect; on activation: series mostly up to about 92 µM; % of control where 0% means no effect); conditions: HCT-116 p53RE-bla, beta-lactamase FRET ratio, 16 h; activation: stronger effect = higher value
Summary of the method: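 Reporter: beta-lactamase driven by p53 response elements, stably integrated in HCT-116 cells. Cells seeded at 4,000/well, 5 h preincubation, compound (DMSO) 16 h at 37 C; B/G FRET substrate 2 h RT; fluorescence intensity read.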

[12] = qHTS assay for environmental chemicals that activate the Aryl hydrocarbon Receptor (AhR) signaling pathway (AID 651777; active means well fitted curve in the direction sought with a large enough effect; an effect the other way counts as inactive or inconclusive; further: % of control where 0% means no effect; nearly all actives have a fitted effect of over 15% in size); conditions: 1A2-DRE human hepatoma cells, luciferase, 24 h; activation: stronger effect = higher value
Summary of the method: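 Luminescence read-out: One-Glo added for 30 min at RT after 24 hr compound treatment (37 C, 5% CO2) of human hepatoma cells expressing a DRE/CYP1A2 promoter–luciferase reporter; increased signal indicates AhR activation.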

[13] = molecular target: Peroxisome proliferator-activated receptor alpha (Homo sapiens) (UniProt Q07869); assay: qHTS assay for small molecule agonists of the peroxisome proliferator-activated receptor alpha (PPARalpha) signaling pathway (AID 651778; active means well fitted curve in the direction sought with a large enough effect; an effect the other way counts as inactive or inconclusive; further: % of control where 0% means no effect); conditions: PathHunter PPARalpha complementation, chemiluminescence, 6 h; max response: stronger effect = higher value
Chain of Peroxisome proliferator-activated receptor alpha (Homo sapiens) (Q07869 whole entry, looked up, the tested form may be a part): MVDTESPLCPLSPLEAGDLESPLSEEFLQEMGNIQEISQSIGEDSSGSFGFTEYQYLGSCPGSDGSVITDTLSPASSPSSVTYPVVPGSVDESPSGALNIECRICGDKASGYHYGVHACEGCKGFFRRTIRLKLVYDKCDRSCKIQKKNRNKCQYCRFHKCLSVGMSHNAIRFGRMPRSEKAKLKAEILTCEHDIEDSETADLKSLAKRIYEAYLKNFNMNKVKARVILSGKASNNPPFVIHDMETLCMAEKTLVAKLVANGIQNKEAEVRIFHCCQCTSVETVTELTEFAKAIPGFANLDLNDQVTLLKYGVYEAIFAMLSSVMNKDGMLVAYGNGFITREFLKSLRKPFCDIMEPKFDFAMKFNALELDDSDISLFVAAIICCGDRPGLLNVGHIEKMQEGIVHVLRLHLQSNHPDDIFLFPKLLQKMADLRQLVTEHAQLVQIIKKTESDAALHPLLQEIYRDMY
Summary of the method: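 Enzyme-fragment complementation assay in which ligand-bound PPARalpha translocates and forms an active enzyme that generates chemiluminescence. Cells were plated overnight, exposed to compound for 6 hr at 37 C, and then given detection reagent for 60 min at room temperature.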

[14] = qHTS assay for small molecule agonists of the antioxidant response element (ARE) signaling pathway measured by Nrf2-dependant transcriptional activity (AID 720636; active means well fitted curve in the direction sought with a large enough effect in the repeat runs; an effect the other way counts as inactive or inconclusive;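 further: HepG2 cells with an ARE-driven luciferase reporter; % of control where 0% means no effect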)
Summary of the method: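 HepG2 ARE-luc reporter line, 1% dialyzed FBS; 6 hr attachment at 37 C, compound pinned in, 16 hr at 37 C/5% CO2; ONE-Glo, 30 min RT, luminescence read.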

[15] = qHTS assay for small molecule agonists of the antioxidant response element (ARE) signaling pathway measured by Nrf2-dependant transcriptional activity - cell viability counter screen (AID 720653; active means well fitted curve in the direction sought with a large enough effect in the repeat runs; an effect the other way counts as inactive or inconclusive; further: on the % scale 0 is the no-effect control and ±100 the full control effect); conditions: ARE-bla HepG2 viability, CellTiter-Glo ATP luminescence, 16 h; max response: stronger effect = lower value
Summary of the method: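 ARE-bla HepG2 cells treated with compounds for 16 h at 37C; this counter screen measures viability as intracellular ATP by CellTiter-Glo luminescence after 30 min at room temperature.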

[16] = qHTS assay for cell viability of HEK293 cells (AID 743288; active means well fitted curve in the direction sought with a large enough effect; an effect the other way counts as inactive or inconclusive; further: on the % scale 0 is the no-effect control and ±100 the full control effect; nearly all actives have a fitted effect of over 50% in size); conditions: ATP luminescence (CellTiter-Glo), 18 h; max response: stronger effect = lower value
Summary of the method: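 Viable-cell counts were inferred from luciferase-based ATP content in HEK293 cells seeded at 2,000/well, pre-incubated ≥5 h, then dosed with DMSO-solubilised compounds for 18 h at 37 C.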

[17] = qHTS assay for cell viability of the p53RE-bla HCT-116 cell line (AID 743292; active means well fitted curve in the direction sought with a large enough effect; an effect the other way counts as inactive or inconclusive; further: on the % scale 0 is the no-effect control and ±100 the full control effect; nearly all actives have a fitted effect of over 55% in size)
Summary of the method: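 Luminescent ATP quantitation (CellTiter-Glo) served as the viability read-out; reagent was added after 16 h compound exposure at 37 C and read after 30 min at room temperature. Cells: p53RE-bla HCT-116, 4,000 per well.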

[18] = molecular target: Nuclear receptor subfamily 1 group I member 2 (Rattus norvegicus) (UniProt Q9R1A7); assay: qHTS assay for small molecule activators of the rat pregnane X receptor (rPXR) signaling pathway (AID 651751; call rule not given here; further: 0% is about no effect); conditions: rPXR reporter cells, luciferase (One-Glo), 24 h
Chain of Nuclear receptor subfamily 1 group I member 2 (Rattus norvegicus) (Q9R1A7 whole entry, looked up): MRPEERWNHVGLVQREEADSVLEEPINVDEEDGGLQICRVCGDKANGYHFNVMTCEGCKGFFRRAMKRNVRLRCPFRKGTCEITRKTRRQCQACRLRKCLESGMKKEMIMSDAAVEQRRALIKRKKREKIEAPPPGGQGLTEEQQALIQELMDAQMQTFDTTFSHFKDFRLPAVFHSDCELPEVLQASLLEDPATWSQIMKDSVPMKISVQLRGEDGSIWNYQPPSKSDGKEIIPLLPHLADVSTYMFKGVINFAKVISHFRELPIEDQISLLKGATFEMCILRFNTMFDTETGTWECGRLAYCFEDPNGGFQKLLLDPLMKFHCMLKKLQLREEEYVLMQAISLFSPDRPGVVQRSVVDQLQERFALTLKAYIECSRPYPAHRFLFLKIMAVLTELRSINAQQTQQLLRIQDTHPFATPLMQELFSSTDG

[19] = qHTS assay for small molecule activators of the human pregnane X receptor (PXR) signaling pathway (AID 720659; call rule not given here; further: 0% is about no effect)
[20] = molecular target: Glucocorticoid receptor (Homo sapiens) (UniProt P04150); assay: qHTS assay for small molecule agonists of glucocorticoid receptor signaling (AID 588532; active means well fitted curve in the direction sought with a large enough effect in the signal ratio, with a control signal flat; the % refers to the signal ratio;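 further: 100% = dexamethasone at 0.1 µM and 0% = DMSO only wells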); conditions: HeLa MMTV-bla, beta-lactamase ratio, agonist, 18 h; activation: stronger effect = higher value, percent of dexamethasone control, DMSO zero
Chain of Glucocorticoid receptor (Homo sapiens) (P04150 whole entry, looked up): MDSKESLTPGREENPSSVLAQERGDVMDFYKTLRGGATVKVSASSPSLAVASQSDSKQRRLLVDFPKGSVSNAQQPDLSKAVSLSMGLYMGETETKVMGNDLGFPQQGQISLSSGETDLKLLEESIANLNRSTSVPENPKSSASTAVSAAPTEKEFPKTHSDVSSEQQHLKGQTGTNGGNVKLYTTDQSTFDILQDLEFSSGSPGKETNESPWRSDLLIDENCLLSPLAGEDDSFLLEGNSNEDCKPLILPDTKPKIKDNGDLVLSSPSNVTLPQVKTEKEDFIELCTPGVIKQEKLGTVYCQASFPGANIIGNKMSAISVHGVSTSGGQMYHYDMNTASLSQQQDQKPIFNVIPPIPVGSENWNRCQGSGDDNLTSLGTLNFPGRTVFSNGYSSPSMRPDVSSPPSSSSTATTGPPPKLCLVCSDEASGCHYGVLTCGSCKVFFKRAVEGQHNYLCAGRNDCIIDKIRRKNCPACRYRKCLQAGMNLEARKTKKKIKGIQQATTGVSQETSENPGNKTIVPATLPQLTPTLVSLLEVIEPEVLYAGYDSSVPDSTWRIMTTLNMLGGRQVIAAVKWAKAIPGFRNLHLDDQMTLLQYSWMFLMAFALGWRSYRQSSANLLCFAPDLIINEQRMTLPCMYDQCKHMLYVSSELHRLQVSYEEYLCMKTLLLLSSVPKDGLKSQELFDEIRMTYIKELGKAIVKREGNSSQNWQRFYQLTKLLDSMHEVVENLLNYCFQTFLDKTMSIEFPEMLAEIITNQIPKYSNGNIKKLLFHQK
Summary of the method: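 Cells were plated and rested 3-5 h at 37 C, compounds were added in titration and incubated 18 h, then CCF4 substrate was loaded for 2 h at RT before reading blue/green fluorescence. EC50 came from Hill-equation fitting.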

[21] = molecular target: Vitamin D3 receptor (Homo sapiens) (UniProt P11473); assay: qHTS assay for small molecule agonists of vitamin D receptor signaling (AID 588543);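 further: 0% = DMSO basal and 100% = reference agonist control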
Summary of the method: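 Reporter cells (HEK293T, VDR-UAS-bla) were seeded in medium with 2% charcoal-stripped serum and incubated 5 h, then compounds in concentration series were added for 16 h at 37 °C. Stimulation was scaled between DMSO basal and 50 nM 1α,25-dihydroxyvitamin D3.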

[22] = qHTS assay for small molecule agonists of the antioxidant response element (ARE) signaling pathway (AID 651741; active means well fitted activation curve with a large enough effect in the signal ratio; the % refers to the signal ratio; further: potency means the concentration at half of the fitted maximal effect)
Summary of the method: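 HepG2 ARE-bla reporter cells, 2,000/well; 5 h settle at 37 C/5% CO2; compound pin transfer (23 nL, DMSO); 16 h at 37 C; LiveBLAzer B/G FRET substrate, 2 h RT; fluorescence intensity read.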

CC(C)OB(OC(C)C)OC(C)C
inactive: activation [1] -0.77%

CS(=O)(=O)NC(=O)c1cc(Oc2ccc(C(F)(F)F)cc2Cl)ccc1[N+](=O)[O-]
inactive: Potency [2] | activation [1] -9.24% | Potency [3] | Potency [4] | Potency [6] | Potency [7] | max response [9] -2.65% | activity change % (negative = inhibition) [10] -8.1% | activation [11] -3.62% | activation [12] 0.872% | max response [13] -2.59% | Potency [14] | max response [15] -2.76% | max response [16] -3.04% | Potency [17] | max response [18] -4.18% | outcome [19]
1.68%: max response [5]
-6.47%: max response [8]

CC(Cl)(Cl)C(=O)OCCOc1cc(Cl)c(Cl)cc1Cl
inactive: activation [1] 0.229%

COC(=O)N(OC)c1ccccc1COc1ccn(-c2ccc(Cl)cc2)n1
-23.9%: max response [5]
active: Potency [9] 3.16 µM | Potency [22] 5.45 µM | Potency [11] 5.01 µM
-0.714%: max response [8]
inactive: activation [1] 11.5% | activation [20] -3.13% | outcome [21] | Potency [6] | Potency [7] | activation [12] 10.6% | max response [13] -0.36% | Potency [14] | max response [15] -16.5% | Potency [17] | max response [18] -12.5% | outcome [19]

COC(=O)c1ccc(CNS(C)(=O)=O)cc1S(=O)(=O)NC(=O)Nc1nc(OC)cc(OC)n1
inactive: activation [1] -2.61%

CCCCOCCOCCOC(=O)CCCCC(=O)OCCOCCOCCCC
inactive: activation [1] 3.42%

O=C=Nc1ccc(Cl)c(Cl)c1
inactive: activation [1] 2.96%
